Each molecule was assayed against Glucose transporter (Leishmania mexicana) (UniProt O61059) (assay: ST_JUDE_LEISH: Cytotoxicity at 2uM final concentration against transgenic Leishmania Mexicana promastigotes LmGT2 that are glucose transport deficient and complemented with the L. Mexicana glucose transporter 2. Activity is measured by DNA content using SYBR green in vitro).
Assay type: functional

First: COc1ccc2nccc([C@@H](O)CN3CCC(NCCOc4c(C)cccc4F)CC3)c2c1
Second: COc1ccc(CN2CCCN(Cc3cccc(C(=O)Nc4ccc(C)c(F)c4)c3)CC2)cc1
The inhibition of the first is higher: 4.05% for the first, 1.49% for the second.

First: CCCCN(CCCC)CCC(O)C(=Cc1ccc(Cl)cc1Cl)c1ccc(C(F)(F)F)cc1N (stereo not given)
Second: OCC1CCN(Cc2ccc(-c3ccc(-c4nc5cc(C(F)(F)F)ccc5[nH]4)cc3)cc2)CC1
The inhibition of the first is lower: 0.7% for the first, 3.07% for the second.

First: CCc1sc(N2CCC(C)CC2)nc1C(=O)Nc1ccc(F)cc1C(F)(F)F
Second: Cc1cccc2nc(-c3ccc(-c4cccc(NC(=O)CN5CCN(C)CC5)c4)s3)[nH]c12
The inhibition of the first is lower: 0.26% for the first, 2.66% for the second.

Compared with CS(=O)(=O)c1cccc2sc(N3CCN(C(=O)c4ccc([N+](=O)[O-])o4)CC3)nc12, COc1ccc(CN2CCN(C(=O)c3cccs3)CC2)c(O)c1 is higher in inhibition: 3.97% for the first, 8.97% for the second.

Compared with Cc1[nH]c2c(C)cccc2c1C1CCN(CCC2CCN(C(=O)/C=C/c3ccc(Cl)c(Cl)c3)CC2)CC1, CC(C)(C)OC(=O)n1cc(C2CCN(CCCC34CCCc5cccc(c53)NC4=O)CC2)c2ccncc21 (stereo not given) is higher in inhibition: 2.49% for the first, 9.45% for the second.

First: CCSc1ccccc1CON1C(=N)N=C(N)NC1(C)C
Second: CC1(C)NC(N)=NC(=N)N1OCc1ccc(-c2ccccc2)cc1
The inhibition of the first is higher: 18.7% for the first, 3.79% for the second.

First: COc1cc2nc(N(C)Cc3cccc(I)c3)nc(N)c2cc1OC
Second: COc1cc2nccc(Nc3cccc(Oc4ccccc4)c3)c2cc1OC
The inhibition of the first is lower: 1.56% for the first, 9.3% for the second.

Compared with O=C(NCc1ccco1)c1ccc(CN2CCN(C(c3ccccc3)c3ccccc3)CC2)cc1, O=C(NNC(=O)c1ccc(CN2CCC(c3nc4ccccc4[nH]3)CC2)cc1)Nc1ccc(Oc2ccccc2)cc1 is lower in inhibition: 4.79% for the first, 1.36% for the second.

Going from Cc1ccc(O)cc1Nc1ccnc2cc(-c3csc(CN4CCN(C)CC4)n3)ccc12 to Oc1cc(Nc2ccnc3cc(-c4cccc(CN5CCOCC5)c4)ccc23)c(F)cc1Cl, the inhibition falls from 5.57% to 3.67%.

First: CC(=O)c1c(Nc2c(C)cc(C)cc2C)oc(C)cc1=O
Second: CCN(CC)CCNc1ccnc2[nH]c3ccc(C)cc3c12
The inhibition of the first is higher: 3.1% for the first, 0.34% for the second.

Compared with CC(C)C[C@H]1C(=O)N[C@H](C2Cc3ccccc3C2)C(=O)N1[C@@H](C(=O)Nc1ccccc1OCc1ccccc1)c1ccc(F)cc1F, O=C(CSc1nnc(O)n1Cc1ccccc1)Nc1ccccc1-c1ccccc1 is higher in inhibition: -0.16% for the first, 5.02% for the second.

Going from CCOC(=O)C(NC(=O)c1ccc([N+](=O)[O-])o1)C(C)C (stereo not given) to CC(C)C[C@@H](NC(=O)OC(C)(C)C)C(=O)Nc1ccc(Cc2ccc(NC(=O)[C@@H](CC(C)C)NC(=O)OC(C)(C)C)cc2)cc1, the inhibition rises from -2.33% to 0.63%.

Going from COc1ccc(C(=O)CCC(=O)N(Cc2ccc(-c3ccc(CNCCc4ccc(S(C)(=O)=O)cc4)cn3)cc2)Cc2ccc3c(c2)OCO3)cc1F to CN(C)C(=O)c1ccc(CN(Cc2cccc(OC(C)(C)C)c2)Cc2ccc3c(c2)OCCO3)cc1, the inhibition rises from -0.58% to 1%.

First: CCC[C@@H]([C@@H](CC1CCC(C)CC1)C(=O)N[C@@H](CCCCNC(=O)c1ccccn1)C(=O)Nc1nccs1)N(O)C=O (stereo not given in full)
Second: O=C(NCCCCCN1CCC(c2c[nH]c3ccccc23)CC1)Nc1cccc(I)c1
The inhibition of the first is lower: 1.8% for the first, 5.88% for the second.

First: COc1cc(Cc2c(C)nc3nc(N)nc(N)c3c2C)c(Br)c(OC)c1OC
Second: COc1ccc2nccc(N3CCC(NCCNCc4ccc5c(n4)NC(=O)CO5)C3)c2n1 (stereo not given)
The inhibition of the first is higher: 4.73% for the first, 1.15% for the second.

First: O=C(/C=C/c1ccccc1Cl)Nc1ccc(Br)c(OCCN2CCCCC2)c1
Second: COCCn1c(-c2cccc(Cl)c2)nn(-c2ccc([N+](=O)[O-])cc2Cl)c1=S
The inhibition of the first is lower: -0.1% for the first, 7.62% for the second.

Compared with c1ccc(CN2CCC(NCc3ccccc3-c3cccc(CNCc4ccc5c(c4)OCO5)c3)CC2)cc1, N/C(=N\c1cccc(Cc2ccccc2)n1)NCc1ccccc1 is higher in inhibition: 0.7% for the first, 3.21% for the second.

Going from NCC1CCCN1Cc1ccc(-c2ccc(-c3nc4cc(F)ccc4[nH]3)cc2)cc1 (stereo not given) to CC(C)N1CCN(C(CN2CCN(CCCOc3cccc4ccccc34)CC2)c2ccc(F)cc2)CC1 (stereo not given), the inhibition falls from 4.54% to 4.19%.

First: FC(F)(F)c1ccccc1OCc1cc(-c2ccncc2)c(COc2ccccc2C(F)(F)F)cc1C1=CCNCC1
Second: N#Cc1ccc(N(CCNS(=O)(=O)c2cc(Br)c(Cl)s2)Cc2ccccc2C(F)(F)F)cc1C(F)(F)F
The inhibition of the first is higher: 2.81% for the first, 1.55% for the second.

Compared with Cc1nccn1Cc1cc(C(C)(C)C)c(O)c(C(C)(C)C)c1, NS(=O)(=O)c1ccc(Nc2nccc(-c3c(-c4cccc(NC(=O)c5c(F)cccc5F)c4)nn4ccccc34)n2)cc1 is higher in inhibition: 3.5% for the first, 8.76% for the second.
